The structures appear in SMILES notation. In all, about 310,000 compounds went through this assay and about 3,400 (1.1%) were called active. What follows is part of a selection rich in actives, with near analogues and random picks from the rest. Unmarked numbers belong to inactive results.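 How the source made its calls: active means fluorescence ratio B-score at most minus 3 library SDs, with starting brightness B-score within 2 library SDs (cut at about -5.5 in these data); inactive means the rest, inconclusive results apart.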

In this assay the target is Potassium voltage-gated channel subfamily KQT member 2 (Rattus norvegicus) (UniProt O88943). Put plainly: rat KCNQ2 potassium channel inhibitors, primary screen, cell-based, CHO-K1, FluxOR thallium flux, B-score (AID 2156). As to conditions: 20 min, at 10 µM; hits give low values.
Sequence of Potassium voltage-gated channel subfamily KQT member 2 (Rattus norvegicus) (O88943 whole entry, looked up): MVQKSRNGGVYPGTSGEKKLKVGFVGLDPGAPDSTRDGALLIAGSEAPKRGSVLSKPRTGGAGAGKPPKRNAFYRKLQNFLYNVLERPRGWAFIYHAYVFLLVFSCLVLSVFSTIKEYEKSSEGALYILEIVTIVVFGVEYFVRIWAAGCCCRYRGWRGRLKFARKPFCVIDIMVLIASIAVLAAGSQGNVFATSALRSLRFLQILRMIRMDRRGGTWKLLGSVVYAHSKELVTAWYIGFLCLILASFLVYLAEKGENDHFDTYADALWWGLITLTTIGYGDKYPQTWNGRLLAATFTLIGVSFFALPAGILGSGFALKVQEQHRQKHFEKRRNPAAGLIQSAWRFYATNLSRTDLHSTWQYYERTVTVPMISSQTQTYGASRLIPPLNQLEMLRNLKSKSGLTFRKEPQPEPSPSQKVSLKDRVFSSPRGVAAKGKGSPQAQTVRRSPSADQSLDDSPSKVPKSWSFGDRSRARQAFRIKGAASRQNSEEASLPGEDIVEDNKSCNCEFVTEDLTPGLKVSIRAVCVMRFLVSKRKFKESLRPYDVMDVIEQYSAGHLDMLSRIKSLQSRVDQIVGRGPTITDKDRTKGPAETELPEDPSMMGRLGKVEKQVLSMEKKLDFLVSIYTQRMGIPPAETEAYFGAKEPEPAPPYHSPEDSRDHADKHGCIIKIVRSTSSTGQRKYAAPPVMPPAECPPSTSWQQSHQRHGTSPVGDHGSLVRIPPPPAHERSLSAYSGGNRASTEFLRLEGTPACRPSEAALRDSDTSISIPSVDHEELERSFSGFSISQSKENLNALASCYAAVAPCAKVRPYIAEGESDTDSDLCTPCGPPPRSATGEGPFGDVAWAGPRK
Take `Cc1ccc(S(=O)(=O)N2CCC(C(=O)NCCC3=CCCCC3)CC2)cc1C`: the B-score result was “inactive”.
Then `C=CCOC(=O)C1=C(C)OC(N)=C(C#N)C1c1ccc(F)cc1` (stereo not drawn), with “inactive”; and `c1ccc(-c2nnc(SCc3nc4ccccc4[nH]3)o2)cc1`, with “inactive”.
For `Cc1cccc(OCC(=O)NCCCNC(=O)c2ccccn2)c1`, the B-score is -0.01.
For the compound `Cc1ccc2nc(SCC(=O)N3CCN(c4ccccc4)CC3)nc(=O)n2c1`, the B-score is -0.18.
In the case of `Cc1ccc(OCC(=O)NC(C)c2ccccc2)cc1C` (stereo not drawn) it was -1.87; in that of `O=C(COc1coc(CN2CCN(c3ccccc3F)CC2)cc1=O)N1CCc2ccccc21`, “inactive”; in that of `COC(OC)c1ccnc(SCc2ccccc2Cl)n1`, -0.02.
In the case of `COc1ccc(NC(=O)CN(C)C(=O)CC2CCCCC2)cc1` it was -0.05.
Turning to `CN1/C(=c2/s/c(=C3/C(=O)N(c4ccccc4)NC3=Nc3ccccc3)n(C)c2=O)C(C)(C)c2ccccc21`, the B-score was -7.74 (active).
`COCCN1C(=O)c2oc3c(C)cc(C)cc3c(=O)c2C1c1cccc(O)c1` (stereo not drawn): the B-score was -6.4 (active).
Then `CCOc1ccc(NS(=O)(=O)c2ccc(C(=O)NC3CCN(Cc4ccccc4)CC3)cc2)cc1`, with “inactive”; and `O=C(COc1ccccc1)Nc1ccc(F)cc1`, with -1.43; and `CCOC(=O)N1CCN(C(=O)c2ccccc2SCC(=O)NCC2CCCCC2)CC1`, with “inactive”.
Then `O=C(c1cc(-c2ccc(Cl)s2)nc2ccccc12)N1CCOCC1`, with -6 (active); and `COc1ccc(Cl)cc1NC(=O)COC(=O)C(CC(C)C)N1C(=O)C2CC=CCC2C1=O` (stereo not drawn), with -5.8 (active).
Regarding `Cc1ccccc1OCC(=O)NCC(=O)OCC(=O)c1ccc2ccccc2c1`, the B-score was -5.95 (active).
For `CN1CCN(C2Cc3ccc(Cl)cc3Sc3ccc(F)cc32)CC1` (stereo not drawn), the B-score was -4.84.
In the case of `C=CCNC(=O)CSc1nc2scc(-c3ccco3)c2c(=O)n1CC=C`, the B-score is -1.
Consider `CCc1ccccc1NC(=S)Nc1cc(OC)c(NC(=O)C(C)C)cc1OC`, for which the B-score is -0.92.
With `CS(=O)(=O)n1nc(-c2ccccc2)nc1NCc1ccco1`, the B-score is -0.02.
Then `CC(=O)c1c(C)[nH]c(C(=O)CN2C(=O)NC(C)(C)C2=O)c1C`, with “inactive”; and `CC1=NNC(=O)C1Cc1c(Cl)cccc1Cl` (stereo not drawn), with “inactive”; and `CCOc1ccc(S(=O)(=O)Nc2cccc(C(=O)NCC3(N4CCCCC4)CCCCC3)c2)cc1`, with -0.94.
Take `c1ccc2c(CSCc3nc4ccccc4[nH]3)cccc2c1`: the B-score was -4.3.
Turning to `CCOC(=O)CSC1=C(C#N)C(c2ccco2)C(C(=O)OCc2ccccc2)=C(C)N1` (stereo not drawn), the B-score was -2.55.
Regarding `COc1ccc2c(c1)C(=O)Nc1cc(Cl)ccc1N2`, the B-score entry is “inactive”.
For `COc1ccc(C(=O)CN2C(=O)NC3(CCc4ccccc43)C2=O)c(OC)c1` (stereo not drawn), the B-score entry was “inactive”.
Then `COc1ccc(C2=NOC(Cn3nc(C(=O)NCc4ccc5c(c4)OCO5)cc3-c3ccccc3)C2)cc1` (stereo not drawn), with -2.37; and `CCc1ccc(-c2nn(-c3ccccc3)cc2CSC(=N)N)cc1`, with -12.4 (active).
Then `CC(C)C(NC(=O)OCc1ccccc1)C(=O)OCC(=O)N1C(C)CCCC1C` (stereo not drawn), with -8.16 (active); and `Cc1onc(-c2ccccc2Cl)c1C(=O)OCC(=O)c1ccccc1`, with -1.85; and `Nc1c(-c2ccccc2)nnn1Cc1ccccc1`, with “inactive”.
Turning to `Cc1cccc(-c2nc(Nc3ccc(O)cc3)c3ccccc3n2)c1`, the B-score was -3.05.
For the compound `CC(=O)Nc1ccc(Nc2c3ccccc3nc3ccccc23)cc1`, the B-score entry was “inactive”.
In the case of `CC(=O)c1c(-c2ccccc2)c2ccccc2[nH]c1=O` it was -0.37.
Then `COc1ccc(-c2ccc3nnc(SCC(=O)Nc4ccc(NC(C)=O)cc4)n3n2)cc1`, with -0.47.
In the case of `CCCOc1ccc(C2c3c(oc4cc(C)c(C)cc4c3=O)C(=O)N2CCCN2CCOCC2)cc1` (stereo not drawn) it was -0.39.
For `Cc1ccc(NC(=O)C2CCCN2C(=O)OCc2ccccc2)cc1C` (stereo not drawn), the B-score entry is “inactive”.
Then `CCCN(CC(=O)Nc1ccccc1OC)C(=O)CCC(=O)c1ccc(F)cc1`, with -1.98.
Then `O=C(C1=C[C@H](c2ccc(C(F)(F)F)cc2)C[C@H](OCc2ccc(CO)cc2)O1)N1CCN(Cc2ccccc2)CC1`, with -2.67; and `C=CCOc1ccc(/C=C/C(=O)OC(C)C(=O)Nc2ccc(NC(C)=O)cc2)cc1` (stereo not drawn), with “inactive”; and `COc1ccc(NC(=O)c2cc(-c3cc(OC)c(OC)c(OC)c3)nc3ccccc23)c(OC)c1`, with -5.97 (active).
In the case of `O=C(c1cc2cc(F)ccc2[nH]1)N1CCN(c2ccc(F)cc2)CC1` it was “inactive”.
On to `COc1cccc(CC(=O)Nc2nc(-c3ccc(OC)c(OC)c3)cs2)c1`, for which the B-score entry is “inactive”.
Turning to `CCc1ccc(CN2C(=O)c3ccccc3C2C(=O)NCC2CCCO2)cc1` (stereo not drawn), the B-score result was “inactive”.
Consider `COc1ccc(CCN(C(=O)COc2ccccc2)c2nc(-c3ccccc3)cs2)cc1OC`, for which the B-score was -7.67 (active).
In the case of `COc1cc(C(=O)NCC(=O)NCCSc2ccc(Br)cc2)cc(OC)c1OC` it was “inactive”; in that of `O=C(CN1CCCCCC1)N1c2ccccc2Sc2ccc(C(F)(F)F)cc21`, -3.82.
Take `CC(C)(C)[C@H]1C=C(C(=O)NCc2ccccc2)O[C@@H](OCc2ccc(CO)cc2)C1`: the B-score was -1.3.
For `COc1cc(-c2n[nH]c(=S)n2Cc2ccccc2)cc(OC)c1OC`, the B-score was -0.07.
On to `CCOc1ccc(NC(=O)N(CCC(C)C)C(C)c2ccco2)cc1` (stereo not drawn), for which the B-score was -2.46.
For the compound `COc1ccc(Cl)cc1NC(=O)CN(C)Cc1ccc(OC)c(OC)c1`, the B-score is -7.16 (active).
Take `COCCN(C(=O)COC(=O)Cc1cccc(OC)c1)c1c(N)n(Cc2ccccc2)c(=O)[nH]c1=O`: the B-score entry is “inactive”.
For the compound `O=C(CSc1nc(=O)n2ccccc2n1)Nc1ccc2c(c1)OCCO2`, the B-score was -1.2.
In the case of `COc1ccc(CCNC(=S)N2CCN(S(=O)(=O)c3ccc(F)cc3)CC2)cc1` it was -0.54.
`COc1ccc2c(c1)O/C(=C\c1ccccc1O)C2=O`: the B-score is -0.61.
`Cc1ccc(NC(=O)NC(=O)N(C2CCCCC2)S(=O)(=O)c2ccccc2)cc1`: the B-score was -1.57.
